# From the supplement of paper PMC8728848
# Only a selection was taken, and the strongest signals are over-represented in it overall.
# B1: Als1 (Candida albicans), P46590 (protein)
# chain: KTITGVFDSFNSLTWSNAANYAFKGPGYPTWNAVLGWSLDGTSANPGDTFTLNMPCVFKYTTSQTSVDLTADGVKYATCQFYSGEEFTTFSTLTCTVNDALKSSIKAFGTVTLPIAFNVGGTGSSTDLEDSKCFTAGTNTVTFNDGDKDISIDVEFEKSTVDPSGYLYASRVMPSLNKVTTLFVAPQCENGYTSGTMGFSSSNGDVAIDCSNIHIGITKGLNDWNYPVSSESFSYTKTCTSNGIQIKYQNVPAGYRPFIDAYISATDVNQYTLAYTNDYTCAGSRLQSKPFTLRWTGYKNSDAGSNGIVIVATTRTVTDSTTAVTTLPFNPSVDKTKTIEILQPIPTTTITTSYVGVTTSYLTKTAPIGETATVIVDVPYHTTTTVTSEWTGTITTTTTRTNPTDSIDTVVVQVP
# Key:
# Test in all cases: glycan array binding signal (z-score within array); higher = stronger binding
# Conditions in all cases: glycan notation: IUPAC condensed, linker removed
# [1] = molecular target: Fuc(a1-2)Gal(b1-3)GalNAc(b1-3)Gal
# Outline: (§1)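 The Consortium for Functional Glycomics database supplied 3228 glycan arrays, of which those lacking an available protein sequence were dropped. The binding signal, a within-array Z-score, was averaged across arrays of the same protein sequence and across linkers. Negative scores can be read as non-binding.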
# Fuc(a1-2)Gal(b1-3)GlcNAc = molecular target: Fuc(a1-2)Gal(b1-3)GlcNAc
# Outline: as §1
# [2] = molecular target: Fuc(a1-2)Gal(b1-4)GlcNAc(b1-2)Man(a1-3)[Fuc(a1-2)Gal(b1-4)GlcNAc(b1-2)Man(a1-6)]Man(b1-4)GlcNAc(b1-4)[Fuc(a1-6)]GlcNAc
# Outline: as §1
# [3] = molecular target: Fuc(a1-2)Gal6S(b1-4)Glc6S
# Outline: as §1
# [4] = molecular target: Fuc(a1-2)[Gal(a1-3)]Gal(b1-3)GalNAc(b1-3)Gal(a1-4)Gal(b1-4)Glc
# Outline: as §1
# [5] = molecular target: Fuc(a1-2)[Gal(a1-3)]Gal(b1-4)[Fuc(a1-3)]Glc
# Outline: as §1
# [6] = molecular target: Fuc(a1-2)[GalNAc(a1-3)]Gal(b1-3)GlcNAc(b1-2)Man(a1-3)[Fuc(a1-2)[GalNAc(a1-3)]Gal(b1-3)GlcNAc(b1-2)Man(a1-6)]Man(b1-4)GlcNAc(b1-4)[Fuc(a1-6)]GlcNAc
# Outline: as §1
# [7] = molecular target: Fuc(a1-2)[GalNAc(a1-3)]Gal(b1-4)GlcNAc(b1-2)Man
# Outline: as §1
# [8] = molecular target: Fuc(a1-3)[Gal(b1-4)]Glc6S
# Outline: as §1
# [9] = molecular target: Fuc(a1-3)[Gal(b1-4)]GlcNAc(b1-2)Man(a1-3)[Fuc(a1-3)[Gal(b1-4)]GlcNAc(b1-2)Man(a1-6)]Man(b1-4)GlcNAc(b1-4)GlcNAc
# Outline: as §1
# [10] = molecular target: Fuc(a1-3)[Gal(b1-4)]GlcNAc(b1-2)Man(a1-3)[Fuc(a1-3)[Gal(b1-4)]GlcNAc(b1-2)Man(a1-6)]Man(b1-4)GlcNAc(b1-4)[Fuc(a1-6)]GlcNAc
# Outline: as §1
# Gal(a1-3)Gal(b1-4)Glc = molecular target: Gal(a1-3)Gal(b1-4)Glc
# Outline: as §1
# Gal(a1-3)GalNAc = molecular target: Gal(a1-3)GalNAc
# Outline: as §1
# Gal(a1-4)Gal(b1-4)GlcNAc = molecular target: Gal(a1-4)Gal(b1-4)GlcNAc
# Outline: as §1
# Gal(b1-3)Gal = molecular target: Gal(b1-3)Gal
# Outline: as §1
# [11] = molecular target: Gal(b1-3)GlcNAc(a1-3)Gal(b1-4)GlcNAc
# Outline: as §1
# Gal(b1-3)GlcNAc(b1-2)Man = molecular target: Gal(b1-3)GlcNAc(b1-2)Man
# Outline: as §1
# [12] = molecular target: Gal(b1-3)GlcNAc(b1-3)GalNAc
# Outline: as §1
# [13] = molecular target: Gal(b1-4)GalNAc(b1-3)[Fuc(a1-2)]Gal(b1-4)GlcNAc
# Outline: as §1
# [14] = molecular target: Gal(b1-4)GlcNAc(b1-2)Man(a1-3)[GlcNAc(b1-4)][Gal(b1-4)GlcNAc(b1-2)Man(a1-6)]Man(b1-4)GlcNAc(b1-4)GlcNAc
# Outline: as §1
# [15] = molecular target: Gal(b1-4)GlcNAc(b1-2)[Gal(b1-4)GlcNAc(b1-6)]Man(a1-6)[Gal(b1-4)GlcNAc(b1-2)Man(a1-3)]Man(b1-4)GlcNAc(b1-4)GlcNAc
# Outline: as §1
# [16] = molecular target: Gal(b1-4)GlcNAc(b1-3)Gal(b1-4)GlcNAc(b1-2)Man(a1-3)[Gal(b1-4)GlcNAc(b1-3)Gal(b1-4)GlcNAc(b1-2)Man(a1-6)]Man(b1-4)GlcNAc(b1-4)GlcNAc
# Outline: as §1
# Gal(b1-6)Gal = molecular target: Gal(b1-6)Gal
# Outline: as §1
binder,measurement,setting,value
B1,glycan array binding signal (z-score),[1],3.32
same,glycan array binding signal (z-score),Fuc(a1-2)Gal(b1-3)GlcNAc,-0.524
same,glycan array binding signal (z-score),[2],1.97
same,glycan array binding signal (z-score),[3],-0.25
same,glycan array binding signal (z-score),[4],-0.049
same,glycan array binding signal (z-score),[5],0.021
same,glycan array binding signal (z-score),[6],-0.413
same,glycan array binding signal (z-score),[7],-0.488
same,glycan array binding signal (z-score),[8],3.38
same,glycan array binding signal (z-score),[9],0.227
same,glycan array binding signal (z-score),[10],0.146
same,glycan array binding signal (z-score),Gal(a1-3)Gal(b1-4)Glc,-0.664
same,glycan array binding signal (z-score),Gal(a1-3)GalNAc,-0.407
same,glycan array binding signal (z-score),Gal(a1-4)Gal(b1-4)GlcNAc,-0.303
same,glycan array binding signal (z-score),Gal(b1-3)Gal,-0.458
same,glycan array binding signal (z-score),[11],-0.432
same,glycan array binding signal (z-score),Gal(b1-3)GlcNAc(b1-2)Man,0.092
same,glycan array binding signal (z-score),[12],-0.05
same,glycan array binding signal (z-score),[13],-0.644
same,glycan array binding signal (z-score),[14],8.37
same,glycan array binding signal (z-score),[15],7.7
same,glycan array binding signal (z-score),[16],4.19
same,glycan array binding signal (z-score),Gal(b1-6)Gal,-0.739
